Consider 23 molecules from PubChem BioAssay (NCATS).

Assay [1] is described as follows: Confirmation and Secondary Assay for Modulators of Hemoglobin Beta Chain Splicing at IVS2 654 locus (AID 910).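 Also: per-well total GFP intensity by laser scanning cytometry after 2-day treatment.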 Summed up: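 HeLa cells stably carrying EGFP interrupted by mutant beta-globin IVS2-654 intron (CMV-driven) were treated with compound for 2 days at 37C; corrected splicing was scored as total peak GFP intensity per well (488 nm excitation, 500-520 nm emission).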

A short description of assay [2]: qHTS Assay for Identification of Small Molecule Agonists for Thrombopoietin (TPO) Signaling Pathway (AID 917). Also: potency is read from the fitted curve at half-maximal effect. The method, boiled down:
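Murine Ba/F3 cells stably expressing human TPO receptor and a Glycoprotein IIb promoter–luciferase reporter were IL-3-starved overnight, then treated with compounds plus TPO (26 pM final, its EC50) for 24 hrs at 37 C; luminescence was read.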
On the technique in general: Quantitative high-throughput screening tests each substance at several concentrations.

Assay [3] is described as follows: Confirmation and Secondary Assay for Modulators of Hemoglobin Beta Chain Splicing at IVS2 705 locus (AID 930).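 Also: HeLa cells stably expressing the EGFP-705 splicing reporter; GFP fluorescence per well restored by corrected splicing of the IVS2-705 intron in EGFP; series mostly up to about 46 µM.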 Summed up:
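HeLa EGFP-705 reporter; 500 cells/well, o/n 37C 5% CO2; cpd 2 d; 488 ex/500-520 em laser scan; total peak GFP intensity/well. Ref: 500 nM […] antisense PNA.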

Assay [4] has as its target Muscarinic acetylcholine receptor M1 (Rattus norvegicus) (UniProt P08482). Briefly: qHTS Assay for Antagonists of Acetylcholine Muscarinic M1 Receptor: Measurement of IP-One Response (AID 944). Also: nearly all actives have a fitted effect of over 75% in size. The method, boiled down: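 CHO cells expressing rat M1 receptor, recovered overnight, were pre-incubated 10 min with compound, then stimulated 30 min with carbachol at EC80 (200 nM) in LiCl-containing buffer, pH 7.4. IP1 accumulation was read by HTRF (620/665 nm).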

Assay [5] concerns the target Pyruvate kinase (Leishmania mexicana) (UniProt Q27686). Put plainly: qHTS Validation Assay for Inhibitors of Leishmania Mexicana Pyruvate Kinase (AID 945). Also: potency is read from the fitted curve at half-maximal effect. Summed up:
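Substrate mix (0.5 mM PEP, 0.1 mM ADP, 7 mM MgCl2, 50 mM KCl, pH 7.2 imidazole) received compound by pin tool, then 0.2 nM LmPYK E451W. After 1 h at room temperature, PKLight was added and luminescence measured.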

Assay [6] addresses Muscarinic acetylcholine receptor M1 (Rattus norvegicus) (UniProt P08482). Briefly: qHTS Assay for Antagonists of Acetylcholine Muscarinic M1 Receptor: Kinetic Measurement of Intracellular Calcium Response (AID 943).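 Also: Fluo-4 calcium signal as peak divided by basal fluorescence over 4 min; series mostly up to about 35 µM; nearly all actives have a fitted effect of over 75% in size.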 Summed up:
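CHO cells stably expressing rat M1 were loaded with no-wash Fluo-4 dye for 1 h at 37C, pre-incubated 10 min with compound, then challenged with EC80 carbachol (100 nM final); kinetic calcium read 4 min, peak/basal ratio.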

The nature of assay [7]: Cell Viability - LYMP2-001 (AID 921). Also: series mostly up to about 92 µM; nearly all actives have a fitted effect of over 70% in size. Summed up:
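Human lymphoblastoid cells (Coriell), 2500 per well, were preincubated 5 hr at 37 C, then exposed to compounds in complete medium for 24 hr at 37 C. Cellular ATP was read by CellTiter-Glo luminescence; AC50 from Hill fits of concentration-response data.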

The nature of assay [8]: MultiTox-Fluor Cytotoxicity Assay - LYMP1-001 - Dead Cells (AID 946).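 Also: cells exposed to compound for 16 h.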 Summed up:
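LYMP1-001 lymphoblastoid cells (2500/well) treated 16 h at 37 C. Dead-cell protease cleavage of bis-AAF-R110 read at Ex/Em 485/520. Normalized to DMSO and 15 uM tetraoctylammonium bromide; AC50 from Hill fits.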

The structures appear in SMILES notation. A number with no mark means an inactive call. Records with an inconclusive call do not appear. Activity calls are given as the source filed them. Calls follow the shape of the dose curve; as a rule, active = well fitted curve in the direction sought with a large enough effect; inconclusive = small, poorly fitted or top-dose-only effect, or another doubt; inactive = no such curve, though single readings can be large; an effect the other way counts as inactive or inconclusive.

Muscarinic acetylcholine receptor M1 (Rattus norvegicus), sequence (P08482 whole entry, looked up): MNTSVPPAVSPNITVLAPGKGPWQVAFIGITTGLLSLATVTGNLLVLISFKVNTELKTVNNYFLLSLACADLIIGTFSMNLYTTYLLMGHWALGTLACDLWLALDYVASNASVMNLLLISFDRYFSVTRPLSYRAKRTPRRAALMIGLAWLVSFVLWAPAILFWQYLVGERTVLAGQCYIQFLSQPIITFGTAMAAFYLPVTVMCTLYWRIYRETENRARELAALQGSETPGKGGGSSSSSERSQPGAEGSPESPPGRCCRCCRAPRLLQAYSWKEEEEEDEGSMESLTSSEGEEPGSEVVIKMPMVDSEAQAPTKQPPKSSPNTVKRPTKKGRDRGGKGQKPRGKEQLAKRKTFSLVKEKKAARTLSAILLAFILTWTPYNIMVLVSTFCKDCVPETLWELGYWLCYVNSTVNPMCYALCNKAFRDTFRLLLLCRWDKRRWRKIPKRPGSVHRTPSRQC
Pyruvate kinase (Leishmania mexicana), sequence (Q27686 2-499 E452W): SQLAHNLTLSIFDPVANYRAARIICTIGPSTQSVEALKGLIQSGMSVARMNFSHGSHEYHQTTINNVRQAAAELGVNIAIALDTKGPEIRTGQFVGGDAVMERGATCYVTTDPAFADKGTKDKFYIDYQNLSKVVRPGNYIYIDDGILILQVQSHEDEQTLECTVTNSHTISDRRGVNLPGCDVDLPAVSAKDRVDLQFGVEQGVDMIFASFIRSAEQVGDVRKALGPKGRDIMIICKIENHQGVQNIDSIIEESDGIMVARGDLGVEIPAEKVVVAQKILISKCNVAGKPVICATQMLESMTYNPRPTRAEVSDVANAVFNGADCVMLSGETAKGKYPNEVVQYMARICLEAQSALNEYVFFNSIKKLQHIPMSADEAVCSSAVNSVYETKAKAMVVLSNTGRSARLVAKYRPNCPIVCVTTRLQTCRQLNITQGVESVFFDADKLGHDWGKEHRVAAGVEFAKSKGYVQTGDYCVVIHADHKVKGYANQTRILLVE

For the molecule `Cn1cnc2c1c(=O)[nH]c(=O)n2C`, the Potency entry in assay [1], in assay [2], in assay [4] and in assay [5] was “inactive” throughout. The call in assay [3] was inactive.
`O=C(C1CCCCC1)N1CC(=O)N2CCc3ccccc3C2C1` (stereo not drawn): the Potency entry in assay [1] and in assay [2] was “inactive” each time. In assay [3], the result was inactive.
Regarding `CN1CCN(C2=Nc3cc(Cl)ccc3Nc3ccccc32)CC1`, the Potency result in assay [1], in assay [2] and in assay [5] was “inactive” throughout. Further, in assay [3], the outcome was inactive.
On to `NC12CC3CC(CC(C3)C1)C2`, for which the Potency result in assay [1] and in assay [2] was “inactive” throughout. Moreover, the molecule was called inactive in assay [3].
Regarding `NCCc1cnc[nH]1`, the Potency entry in assay [1], in assay [2], in assay [6], in assay [4] and in assay [5] was “inactive” throughout. For the same molecule, the molecule was called inactive in assay [3].
On to `CS(=O)(=O)Nc1ccc([N+](=O)[O-])cc1Oc1ccccc1`, for which the Potency entry in assay [1] and in assay [2] was “inactive” throughout. For the same molecule, the molecule was classed as inactive in assay [3].
Take `Cc1cc(C(C)(C)C)cc(C)c1CC1=NCCN1`: the Potency entry in assay [1], in assay [2] and in assay [5] was “inactive” each time. In addition, the result in assay [3] was inactive.
With `Clc1ccc(C(c2ccccc2Cl)C(Cl)Cl)cc1` (stereo not drawn), the Potency entry in assay [1], in assay [2], in assay [5] and in assay [8] was “inactive” throughout. Besides, the outcome in assay [7] and in assay [3] was inactive.
For `CN1C(C(=O)Nc2ccccn2)=C(O)c2ccccc2S1(=O)=O`, the Potency result in assay [1], in assay [2] and in assay [5] was “inactive” in each case. In addition, the molecule was called inactive in assay [3].
As for `NCCCCCC(=O)O`, the Potency result in assay [1], in assay [2] and in assay [5] was “inactive” throughout. Also, in assay [3], the molecule was called inactive.
As to `Cc1cc(C(C)(C)C)c(O)c(C)c1CC1=NCCN1`, the Potency result in assay [1], in assay [2] and in assay [5] was “inactive” in each case. In addition, the call in assay [3] was inactive.
Turning to `Cc1ccccc1N1C(=O)c2cc(S(N)(=O)=O)c(Cl)cc2NC1C` (stereo not drawn), the Potency result in assay [1], in assay [2] and in assay [5] was “inactive” throughout. The call in assay [3] was inactive.
In the case of `Nc1ccn([C@H]2CC[C@@H](CO)O2)c(=O)n1`, the Potency entry in assay [1], in assay [2], in assay [6], in assay [4], in assay [5] and in assay [8] was “inactive” each time. Besides, the molecule was called inactive in assay [7] and in assay [3].
On to `NC(=O)NO`, for which the Potency entry in assay [1], in assay [2] and in assay [5] was “inactive” in each case. The molecule was classed as inactive in assay [3].
In the case of `COc1ccc2[nH]cc(CCNC(C)=O)c2c1`, the Potency entry in assay [1], in assay [2], in assay [4], in assay [5] and in assay [8] was “inactive” each time. The molecule was classed as inactive in assay [7] and in assay [3].
For `O=C(c1ccc(F)cc1)C1CCN(CCn2c(=O)[nH]c3ccccc3c2=O)CC1`, the Potency entry in assay [1], in assay [2], in assay [4] and in assay [5] was “inactive” each time. Besides, the outcome in assay [3] was inactive.
As for `Cn1c(=O)c2[nH]cnc2n(C)c1=O`, the Potency entry in assay [1], in assay [2] and in assay [8] was “inactive” in each case. Besides, the molecule was called inactive in assay [7] and in assay [3].
On to `CCc1cccc2c3c([nH]c12)C(CC)(CC(=O)O)OCC3` (stereo not drawn), for which the Potency result in assay [1], in assay [2] and in assay [5] was “inactive” throughout. The molecule was called inactive in assay [3].
As to `CCC1(c2ccccc2)C(=O)NCNC1=O`, the Potency result in assay [1], in assay [2] and in assay [8] was “inactive” in each case. Also, the result in assay [7] and in assay [3] was inactive.
Turning to `O=c1c(-c2ccc(O)cc2)coc2cc(O)cc(O)c12`, the Potency entry in assay [1] and in assay [8] was “inactive” throughout. The Potency was 1.58 µM (active) in assay [2] and 12.6 µM (active) in assay [5]. The outcome in assay [7] and in assay [3] was inactive.
Regarding `CN1CCC(=C2c3ccccc3CC(=O)c3sccc32)CC1`, the Potency result in assay [1], in assay [2] and in assay [5] was “inactive” throughout. For the same molecule, the result in assay [3] was inactive.
Turning to `Nc1c2c(nc3ccccc13)CCCC2`, the Potency result in assay [1], in assay [2], in assay [5] and in assay [8] was “inactive” in each case. Moreover, the call in assay [7] and in assay [3] was inactive.
For the molecule `CC(C)Cc1ccc(C(C)C(=O)O)cc1` (stereo not drawn), the Potency entry in assay [1], in assay [2] and in assay [5] was “inactive” in each case. In addition, the outcome in assay [3] was inactive.
